These results are taken from ChEMBL document CHEMBL1157539, “Thousands of chemical starting points for antimalarial lead identification” (Nature, 2010).

The subject of this assay is Plasmodium falciparum. The assay can be described thus: GSK_TCMDC: Inhibition of Plasmodium falciparum 3D7 in whole red blood cells, using parasite LDH activity as an index of growth. Test compounds present at 2uM. It counts as functional.
The compound `Cc1[nH]c(C)c(Cc2ccc(Oc3ccc(OC(F)(F)F)cc3)cc2)c(=O)c1Br` registered an Inhibition of 96%. With `CCN(CC)CCCSc1ccc(-c2ccc(SCCCN(CC)CC)cc2)cc1`, the Inhibition amounted to 87%.

Compound `O=C(/C=C/c1ccc(C(F)(F)F)cc1)NCCCCCN1CCCN(C(=O)Nc2ccc(Cl)cc2)CC1` yielded an Inhibition of 99%. As for `CNC(=O)C(NC(=O)c1ccccc1C(=O)OC)c1ccccc1` (centres undefined), the Inhibition was determined as 96%. With `CC(=O)Nc1ccc(C(=O)Nc2cccc(-c3ccc(-c4nc5cccc(C)c5[nH]4)cc3)c2)cn1` the figure was 100%. The compound `Fc1ccc2[nH]c(-c3cccc(-c4ccc(CNCC5CCCO5)cc4)c3)nc2c1.O=C(O)C(F)(F)F` (centres undefined) returned an Inhibition of 100%. The compound `CCN(CC)CCN(Cc1ccc(-c2ccc(Cl)s2)cc1)C(=O)Cn1c(CCc2cccc(F)c2F)nc(=O)c2ccccc21.O=C(O)C(O)C(O)C(=O)O` displayed an Inhibition of 96%.

In turn, `CCOc1ccc(-c2nc(NC(=O)CS(=O)(=O)c3ccccc3)sc2C)cc1` came in with an Inhibition of 100%.

The compound `CCc1c(CCNCC/C=C/CCNCCc2ccc(OC)c(OC)c2CC)ccc(OC)c1OC.Cl` had an Inhibition of 100%. In turn, `CC(C)CCNC(=N)Nc1ccc(OCCCOc2ccc(NC(=N)NCCC(C)C)cc2)cc1` registered an Inhibition of 100%. The result for `CC(C)c1ccc(NC(=O)c2ccc(NCCCN(C)Cc3ccccc3)c([N+](=O)[O-])c2)cc1` reads 100%; that for `CN1CCN(c2ccc(Nc3c4ccccc4nc4ccccc34)cc2)CC1`, 100%; that for `Oc1c(C(Nc2ccccn2)c2ccco2)cc(Cl)c2cccnc12` (centres undefined), 87%. The compound `COc1ccc(Cl)cc1NC(=O)CN(C)C(=O)c1cnn(-c2ccccc2)n1` showed an Inhibition of 100%.

A word on the Inhibition: it is how much of the control response was suppressed. A high value points to strong suppression.
